Laboratory results taken from PubChem BioAssay (EPA / NIEHS).
Inconclusive results are not listed. The source made the active and inactive calls. The calls were made as follows: active = hit-call score of the fitted dose curve at least 0.9, where 1 is the maximum; inconclusive = response in the unintended direction; inactive = score below 0.9.

These compounds were tested against Retinoic acid receptor RXR-alpha (Homo sapiens) (UniProt P19793) (assay: OT_NURR1_NURR1RXRa_1440: Odyssey Thera (OT) 24-hour HEK293T Protein Complementation Assay for Nurr1/retinoid X receptor (RXR) (AID 2283386)).
Chain of Retinoic acid receptor RXR-alpha (Homo sapiens) (P19793 whole entry, looked up, the tested form may be a part): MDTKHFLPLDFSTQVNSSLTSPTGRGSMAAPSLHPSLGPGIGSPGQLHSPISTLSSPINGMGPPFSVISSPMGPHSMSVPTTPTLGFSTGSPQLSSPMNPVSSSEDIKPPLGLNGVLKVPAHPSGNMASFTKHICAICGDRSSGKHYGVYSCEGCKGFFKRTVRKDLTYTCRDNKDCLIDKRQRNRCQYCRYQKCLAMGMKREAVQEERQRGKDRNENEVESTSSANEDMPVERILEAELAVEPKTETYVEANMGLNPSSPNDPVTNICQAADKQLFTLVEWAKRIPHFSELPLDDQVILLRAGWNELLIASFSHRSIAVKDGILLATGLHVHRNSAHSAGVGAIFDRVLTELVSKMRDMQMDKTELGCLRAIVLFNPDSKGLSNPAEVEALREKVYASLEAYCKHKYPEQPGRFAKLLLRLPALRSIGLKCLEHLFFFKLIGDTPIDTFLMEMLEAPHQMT
Outline: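 Cell-based binding reporter: HEK293T cells, 24 h exposure, fluorescence-detected fragment complementation, DMSO as baseline.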
In the case of CCCCCCCO, the outcome is reported as “inactive”.
With CCc1occc(=O)c1O the outcome was “inactive”.
CC1=CC=C(C(C)C)CC1 was tested, and the outcome was “inactive”.
For O=C(O)/C=C/c1ccccc1, the outcome was “inactive”.
For O=C(O)CC(C(=O)O)S(=O)(=O)O (centres undefined), the outcome was “inactive”.
For C[Si]1(C)O[Si](C)(C)O[Si](C)(C)O[Si](C)(C)O[Si](C)(C)O1, the outcome was “inactive”.
In the case of O=C(OCc1ccccc1)c1ccc(O)cc1, the AC50 is reported as 69.9 µM (active).
In the case of CCCCCC[C@@H](O)C/C=C\CCCCCCCC(=O)OCC(O)CO (some centres undefined), the outcome is reported as “inactive”.
COC(=O)c1ccccc1C was tested, and the outcome was “inactive”.
For c1ccc(Nc2cccc3ccccc23)cc1, the AC50 was 82 µM (active).
With CCCCCCOC(=O)CCCCC(=O)OCCCCCC the outcome was “inactive”.
CCCCCCC=O was tested, and the outcome was “inactive”.
For O=C(Nc1ccccc1)c1cc(Cl)ccc1O, the AC50 was 16.1 µM (active).
For CC(C)(C)N, the outcome was “inactive”.
